Data: PubChem BioAssay AID720641 (ICCB-Longwood Screening Facility, Harvard Medical School, 2013)
The whole screen tested about 170,000 compounds, of which about 900 (0.53%) were called active.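 How the source made its calls: active means relative growth at most 50% at the other temperature and 20+ points below 30 °C, or under 10% at both; inactive means the rest, inconclusive results apart.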 The entries come from a sample that favours actives as a whole.

Assay: Staphylococcus aureus RN4220 growth blockers – two temperatures, LtaS inhibitor project, primary screen (AID 720641)
Details: S. aureus RN4220 growth, OD600, 20 h, 42 °C, stronger effect = lower value

Compound | relative growth | relative growth (measured here: growth at 30 °C) [%]
CCOC(=O)c1cc2n(c1N)-c1ccccc1C2=O | 85.9% (inactive) | 71.7
CCOC(=O)N1CCN(CC(=O)NCCc2ccc(Cl)cc2Cl)CC1 | 90.9% (inactive) | 81.3
CC1=Nc2c(ccc3cccnc23)C1(C)C | 3.05% (active) | 2.08
CC1CCCCN1S(=O)(=O)c1ccc(F)c(C(=O)Nc2ccccc2C(F)(F)F)c1 (stereo not drawn) | 98.5% (inactive) | 90
Cc1ccc(-c2nc3ccccn3c2Nc2c(C)cccc2C)o1 | 1.59% (active) | 1.66
CSCCC(=O)Nc1nc2ccccc2[nH]1 | 113% (inactive) | 87.5
C=CCn1c(SCC(=O)Nc2sc(C(=O)OC)c(C)c2C(=O)OC)nc2ccccc21 | 103% (inactive) | 90.4
Cc1c(C(=O)NC2CCCC2)oc2ccc(S(=O)(=O)N(C)C3CCCCC3)cc12 | 142% (inactive) | 89.2
CC(C)n1c(CCC(=O)O)ccc1-c1ccc(F)cc1 | 126% (inactive) | 97.4
O=C(Nc1cccc(Cl)c1)Nc1ccccn1 | 61.4% (inactive) | 70
CCOc1ccc(C(=O)NN)cc1 | 77.2% (inactive) | 80.8
Cc1ccc(Nc2c(-c3ccc(C)s3)nc3ccccn23)cc1 | 107% (inactive) | 89.8
COC(=O)c1scc2c(N3CCCCC3)cc(C(F)(F)F)nc12 | 90.2% (inactive) | 95.5
CC(=O)Nc1nc(C)c(Cc2ccccc2)c(=O)[nH]1 | 106% (inactive) | 86.1
CCCCCc1c(C)nc(-c2ccccn2)[nH]c1=O | 1.74% (active) | 1.83
NC(=O)C1CCN(C(=O)CSc2ccc3ccccc3c2)CC1 | 84.3% (inactive) | 94.8
N#C/C(=C\c1ccc(-c2ccc(S(=O)(=O)N3CCOCC3)cc2)o1)S(=O)(=O)c1ccc(Br)cc1 | 87.4% (inactive) | 90.9
CS(=O)(=O)c1ccc(-c2nnc(NC(=O)c3ccc4c(c3)OCCO4)o2)cc1 | 84.8% (inactive) | 85.3
CCCCNC(=O)c1cc(-c2ccc(Cl)c(Cl)c2)on1 | 100% (inactive) | 88
COCCNc1ncnc2c1sc1nc(N3CCOCC3)c3c(c12)CCC3 | 111% (inactive) | 88.7
Cc1oc2c(c1C(=O)NC(C)c1ccccc1)C(=O)c1ccccc1C2=O (stereo not drawn) | 9.3% (active) | 14
O=C(Oc1ccc2oc(=O)sc2c1)c1ccccc1 | 92.5% (inactive) | 94
CCOC(=O)CN1C(=O)S/C(=C\c2ccc(-c3ccc(Cl)cc3Cl)o2)C1=O | 89.9% (inactive) | 87
O=C(NCCc1ccccc1)c1ccc(C(=O)c2ccccc2)o1 | 99.2% (inactive) | 94.2
